Source: PubChem (several laboratories)
RTF Ca sens inh – cardiac RTF calcium desensitization; P19429+P45379; IANBD-labeled cardiac RTF, Ca2+ fluorescence; inhibition, % at 7.15 µM; 0.12% of 340,000 active; AID 493244;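 active means inhibition above the mean inhibition of all tested compounds plus 3 SD, cut at about 17% in these data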;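 further: assay run at fixed EC70 calcium of 1.6 mM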
IDE cell inh – cellular human IDE inhibition. HEK cells, FAbetaB cleavage, fluorescence polarization. inhibition, % at 5.59 µM. P14735. 0.41% of 320,000 active. AID 434962;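 active means percent inhibition above the average of all tested compounds plus 3 SD, set per screening campaign, cut at about 16% in these data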;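 further: IDE supplied by intact live HEK cells; FP after avidin binding of uncleaved biotin substrate so inhibition keeps polarization high; 0% = DMSO wells and 100% = 60 µM reference IDE inhibitor Ii1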
Target sequence (P14735 whole entry, looked up): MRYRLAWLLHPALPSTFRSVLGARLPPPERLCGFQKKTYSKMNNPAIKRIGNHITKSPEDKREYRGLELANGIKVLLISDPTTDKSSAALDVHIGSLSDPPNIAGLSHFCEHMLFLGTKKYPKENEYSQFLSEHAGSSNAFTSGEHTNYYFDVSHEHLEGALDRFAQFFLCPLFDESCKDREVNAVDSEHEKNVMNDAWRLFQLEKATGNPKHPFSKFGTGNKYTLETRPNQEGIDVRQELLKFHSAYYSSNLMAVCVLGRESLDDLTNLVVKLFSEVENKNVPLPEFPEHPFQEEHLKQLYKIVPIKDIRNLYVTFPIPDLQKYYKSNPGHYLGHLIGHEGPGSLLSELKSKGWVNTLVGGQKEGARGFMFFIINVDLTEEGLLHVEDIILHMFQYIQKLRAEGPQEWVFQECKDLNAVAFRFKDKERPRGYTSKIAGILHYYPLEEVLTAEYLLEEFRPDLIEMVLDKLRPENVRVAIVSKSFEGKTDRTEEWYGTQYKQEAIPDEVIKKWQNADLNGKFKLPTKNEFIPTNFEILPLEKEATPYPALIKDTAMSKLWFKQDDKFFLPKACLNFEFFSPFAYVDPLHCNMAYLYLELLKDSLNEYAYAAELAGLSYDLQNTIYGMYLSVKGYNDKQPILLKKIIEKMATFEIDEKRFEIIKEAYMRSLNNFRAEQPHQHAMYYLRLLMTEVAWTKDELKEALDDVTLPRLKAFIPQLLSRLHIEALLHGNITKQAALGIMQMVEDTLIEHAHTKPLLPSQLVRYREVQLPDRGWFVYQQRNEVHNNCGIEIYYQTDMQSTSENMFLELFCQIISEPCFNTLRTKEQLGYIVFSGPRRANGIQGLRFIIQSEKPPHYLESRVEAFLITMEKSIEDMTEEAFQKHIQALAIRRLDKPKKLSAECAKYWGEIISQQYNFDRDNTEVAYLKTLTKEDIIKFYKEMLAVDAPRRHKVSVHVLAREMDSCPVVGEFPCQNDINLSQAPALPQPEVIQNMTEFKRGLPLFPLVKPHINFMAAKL
IDE act – activators of human insulin-degrading enzyme in cells; 0.073% of 340,000 active; AID 493087; HEK cells, FAbeta-B cleavage, fluorescence polarization; 0% vehicle, 100% cell-free pure enzyme wells; activation, % at 5.96 µM;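 active means activation above the mean of all tested compounds plus 3 SD, set per screening campaign, cut at about 17% in these data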
CRFR2-BP antag – blocks CRF-induced signaling of the CRF-BP/CRF-R2 complex | HEK293 CRF-R2/CRF-BP, CRF-induced calcium fluorescence | inhibition, % at 11.8 µM | 0.59% of 350,000 active | AID 588475;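 active means inhibition of the ligand-induced calcium signal above about 50% at the single tested concentration, limit read from the data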
RTF Ca sens act – increases calcium sensitivity of human cardiac regulated thin filaments; P19429+P45379; IANBD-labeled TnC RTF fluorescence at EC20 calcium; 0% EC20 calcium, 100% full calcium; activation, % at 7.2 µM; 0.24% of 340,000 active;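 active means activation above the mean over all tested compounds plus 3 SD, cut at about 30% in these data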;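 further: rise in fluorescence read as greater calcium sensitivity of cardiac thin filaments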
CRFBP-R2 agonist – CRF-BP/CRF-R2 complex agonism; HEK293 CRF-R2/CRF-BP, calcium dye fluorescence (FLIPR); percent of saturating CRF peptide response; activation, % at 13.2 µM; 0.46% of 350,000 active;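 active means activation of at least 50%, plus an integration ratio under a set limit after plate pattern correction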;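 further: plate controls were neutral control wells without compound for no effect and CRF at EC100 for full effect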
IDE inh confirm – cellular human IDE inhibition, confirmation; shares compounds with IDE cell inh; HEK cells, FAbetaB cleavage, fluorescence polarization; inhibition, % at 5.59 µM; 51% of 1,200 active;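 active means mean inhibition across triplicate wells above the cutoff set by the earlier primary insulin-degrading enzyme screen, cut at about 16% in these data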;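 further: 0% = DMSO wells and 100% = 60 µM reference IDE inhibitor Ii1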
HEK cytotox – counter-screen for IDE inhibitors: cytotoxicity in HEK cells | shares compounds with IDE cell inh | HEK293 cytotoxicity, ATP luminescence | inhibition, % at 5.59 µM | 28% of 1,200 active; in the data active means inhibition above about 22%;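 further: 0% = vehicle wells and 100% = reference cytotoxic drug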
Numbers without * were called inactive; i = inactive; . = not tested or not shown. Most compounds without a hit are left out; they make up all but 1.5% or so of the library.

SMILES	RTF Ca sens inh	IDE cell inh	IDE act	CRFR2-BP antag	RTF Ca sens act	CRFBP-R2 agonist	IDE inh confirm	HEK cytotox
Cc1nc(N/C(N)=N/S(=O)(=O)c2ccc([N+](=O)[O-])cc2)nc2ccccc12	-4	22*	-3	-12	-3	-3	8	4
O=C(NCC(c1ccco1)N1CCc2ccccc21)C(=O)Nc1ccc(F)cc1F (centres undefined)	-3	0	2	10	-9	0	.	.
CSc1ncccc1C(=O)OCC(=O)NC1CCCc2ccccc21 (centres undefined)	-1	19*	-16	13	-1	-5	0	15
Nc1c(C(=O)N2CCOCC2)sc2nc3c(cc12)CCCC3	-13	-1	-2	-4	-4	-1	.	.
O=C(NNC(=S)NC(=O)c1ccccc1)c1ccc([N+](=O)[O-])cc1	2	-5	-2	21	5	40	.	.
Cc1ccc(-c2csc3nc(SCC(=O)Nc4ccc(Cl)c(C(=O)O)c4)[nH]c(=O)c23)cc1	-2	2	-2	21	0	1	.	.
c1ccc2c(c1)[nH]c1c(N3CCN(C4CCCCC4)CC3)ncnc12	-9	13	-19	-2	-5	-1	.	.
COc1cc(/C=N/NC(=O)c2ccoc2C)cc(OC)c1OC	-6	9	1	2	5	-1	.	.
CCc1nnc(NC(=O)CSc2nc3c(c(=O)n2C)SC(C)C3)s1 (centres undefined)	-1	17*	-30	30	3	-1	11	5
COc1cc(/C=C2\SC(=S)N(Nc3ncc(C(F)(F)F)cc3Cl)C2=O)ccc1O	-21	51*	-87	-169	6	115*	129*	7
CCOC(=O)c1sc2ncc([N+](=O)[O-])cc2c1N	12	4	2	-9	-9	-4	.	.
COc1ccccc1CCn1c(N)cc(=O)[nH]c1=O	-9	0	-1	-6	-1	-1	.	.
Cc1ccc(NC(=O)Nc2ccnc(-c3cccnc3)n2)cc1	-13	18*	-9	-19	3	0	4	44*
CN(CC(=O)Nc1ccc(F)cc1)C(=O)COC(=O)c1ccc(-c2ccccc2)cc1	-4	8	0	2	-4	0	.	.
CCn1c(COc2ccc(C)cc2)nnc1SCC(=O)C(C)(C)C	-8	2	-5	17	0	-1	.	.
CC(=O)c1cc(C)c(OC(=O)c2ccccc2)c(C)c1	-2	.	4	5	-2	0	.	.
O=C1/C(=C\c2ccc(O)cc2)SC(=S)N1/N=C/c1ccc(O)cc1	-21	75*	-160	-48	8	37	98*	11
COc1ccc(OC)c(/C=C2\Oc3cc(OCC(=O)N4CC(O)C[C@H]4C(=O)O)ccc3C2=O)c1 (some centres undefined)	4	9	-6	-16	1	6	.	.
Cn1c(/C=N/NC(=O)c2ccccc2Br)nc2ccccc21	-5	20*	-17	-3	0	-2	3	17
O=C(Nc1cc(F)ccc1F)N1CCN(c2ccnc3cc(Cl)ccc23)CC1	3	22*	-39	-8	4	-1	9	-3
CSc1nc2nc(C)c(CCC(=O)OCC(=O)Nc3ccc(F)cc3)c(C)n2n1	-8	.	3	19	-3	-1	.	.
O=C(CCN1C(=O)c2ccccc2C1=O)Oc1ccc2ccccc2c1	-3	8	2	-17	-3	2	.	.
Cc1ccc(N2CC(C(=O)Nc3ccccc3N3CCCC3)CC2=O)cc1 (centres undefined)	-14	1	1	-4	-4	0	.	.
Cc1ccc2c(c1)NC(=O)C(CC(=O)Nc1ccc(Br)c(C)c1)O2 (centres undefined)	-1	5	4	0	-3	3	.	.
Cc1ccc(N2C(=O)c3cccc4c(N)ccc(c34)C2=O)c2cccnc12	i	84*	-80	-176	754*	201*	65*	68*
SMILES	RTF Ca sens inh	IDE cell inh	IDE act	CRFR2-BP antag	RTF Ca sens act	CRFBP-R2 agonist	IDE inh confirm	HEK cytotox
O=C(NCCc1ccccc1)/C(=C\c1ccccc1)NC(=O)c1ccco1	1	2	-4	-12	-8	0	.	.
COc1ccc(C(=O)c2sc3nc(-c4ccccc4)ccc3c2N)cc1	-50	21*	-34	-126	19	83*	19*	13
COc1cc2cc(C(=O)N/N=C/c3ccccc3Cl)[nH]c2cc1OC	-1	17*	-12	-20	-6	-6	5	17
Cc1ccc(-c2csc3nc[nH]c(=S)c23)cc1C	-5	22*	-9	-30	-5	-2	3	13
COc1ccc2nc(Nc3sc4c(c3C(N)=O)CCCC4)sc2c1	2	20*	-13	-24	-2	9	2	8
COC(=O)c1cc(NC(=O)CSc2nnc(CN3CCOCC3)n2C)ccc1Cl	5	21*	-24	4	2	0	12	17
Cc1nc(C)c(C(=O)OCC(=O)NCCc2ccc(F)cc2)s1	8	.	5	-4	-5	-2	.	.
CCc1nc2ccc(C(=O)N3CCN(c4ccc([N+](=O)[O-])cc4)CC3)cc2nc1CC	-8	-3	-7	38	4	-1	.	.
Cc1ccc(S(=O)(=O)N/N=C\c2cn(CC(N)=O)c3ccccc23)cc1C	-3	1	-3	-3	0	0	.	.
CCCN1CCC2(CC1)C(C#N)=C(N)Oc1c2sc2nc(C)cc(C)c12	-18	23*	-13	-7	4	2	7	12
Cc1ccc(/C=C2\SC(=O)N(CCC(=O)N3CCN(C)CC3)C2=O)cc1	9	10	3	-3	-12	0	.	.
Clc1ccc2[nH]c3c(NCC4CCCO4)ncnc3c2c1 (centres undefined)	.	38*	.	.	.	.	17*	34*
C(=N\NC1=Nc2cccc3cccc1c23)/c1cccnc1	-5	23*	-17	-14	0	2	15	9
CC(=Nc1ccc(O)cc1)c1sc2ccccc2c1O	-26	27*	-28	-21	14	27	35*	19
